Assay outcomes: PubChem BioAssay, National Center for Advancing Translational Sciences (NCATS)
An excerpt weighted towards active compounds, which were near 2.8% of everything screened.
ATXN viability: viability counter-screen for ATXN expression inhibitors; S2 cells (HEK-293 line with an ATXN2-luciferase reporter) viability, CellTiter-Fluor protease fluorescence, 24 h; Potency, µM (doses to about 56.7 µM), most hits filed as cytotoxic; 400,000 tested, 0.49% active; also: nearly all actives have a fitted effect of over 40% in size
HepG2 viability: counter-screen for TGF-b inhibitors: cytotoxicity in HepG2 cells; HepG2 CAGA-GFP viability, ATP luminescence, 18 h; Potency, µM (series often up to 46.1 µM), most hits filed as cytotoxic; AID 588856; 410,000 tested, 0.76% active
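HepG2 CAGA-GFP cells (1000/well, DMEM with 1% FBS) received compound, then TGF-beta at 500 pg/mL final, and were incubated 18 hours at 37 degrees C. Viability was read by CellTiter-Glo luminescence. Media-only wells were set as complete cell-killing and DMSO as no toxicity.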
ATXN2 expr inh: inhibitors of ATXN2 expression; Potency, µM (top dose mostly 57 µM), actives largely listed as inhibitors; HEK-293 ATXN2-luciferase reporter, luminescence, 24 h; AID 1745845; 360,000 tested, 0.72% active; also: nearly all actives have a fitted effect of over 55% in size
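ATXN2-luciferase reporter cells (luciferase flanked by upstream and downstream ATXN2 gene portions) were treated 24 h at 37 °C with compounds at up to 57 uM. SteadyGlo luminescence gave expression; GF-AFC fluorescence gave viability.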
HTT aggregate: reduces HttQ103-GFP aggregates in PC12 cells | Potency, µM (top dose mostly 46.1 µM), hits mostly inhibitors | PC12 HttQ103-GFP aggregates, Acumen cytometry, 40 h | AID 1688 | 220,000 tested, 1.1% active; also: nearly all actives have a fitted effect of over 60% in size
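Ecdysone-promoter PC12 model expressing HTT exon 1 Q103 fused to GFP, induced by tebufenozide at 100 nM final. Compounds titrated; aggregates sized 1–25 µm scored on a 488 nm laser cytometer.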
HTT ATP protect: Huntington cell model cytoprotection by ATP luminescence | PC12 HTT-Q103 induced, cytoprotection, ATP luminescence, 40 h | Potency, µM (titrated, usually from 56.4 µM), most hits filed as activators | 230,000 tested, 0.14% active; also: nearly all actives have a fitted effect of over 45% in size
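Quantitative HTS on tebufenozide-induced (100 nM) PC12 cells expressing HTTQ103 exon 1–GFP; compounds tested as a concentration series; survival measured via cellular ATP.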
TGFb SMAD3 inh: blocks TGF-b signaling; HepG2 CAGA-GFP TGF-b/SMAD3 reporter, GFP fluorescence, 18 h; TGF-beta stimulated, 500 pg/mL final; 410,000 tested, 1.2% active; Potency, µM (top dose mostly 46.1 µM), usual class: inhibitors; AID 588855; also: nearly all actives have a fitted effect of over 65% in size
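HEPG2 CAGA-GFP cells (1000/well, DMEM with 1% FBS) were pre-incubated 2 h at 37 degrees C, given compound by pin tool, then stimulated with TGF-beta at 500 pg/mL final for 18 h before per-cell GFP fluorescence imaging.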
Of the large screens only hits and unclear results are named; the others gave an inactive call; ! = repeats disagree. Calls follow the shape of the dose curve; as a rule, active = well fitted curve in the direction sought with a large enough effect; inconclusive = small, poorly fitted or top-dose-only effect, or another doubt; inactive = no such curve, though single readings can be large; an effect the other way counts as inactive or inconclusive.

C/C(=N\Nc1ncnc2sc(C)c(C)c12)c1ccccn1	ATXN viability inconclusive, ATXN2 expr inh 0.282µM (no result: HTT aggregate, HTT ATP protect)
CCC(=O)c1ccc2c(c1)N(CCCN1CCN(CCO)CC1)c1ccccc1S2	none (no result: ATXN viability, HepG2 viability, ATXN2 expr inh, TGFb SMAD3 inh)
CN1CCN(C2Cc3cc(F)ccc3Sc3ccc(Cl)cc32)CC1 (stereo not drawn)	ATXN viability inconclusive, TGFb SMAD3 inh 32µM (no result: ATXN2 expr inh, HTT aggregate, HTT ATP protect)
CCOc1ccc(NC(=O)Cn2sc3nc(C)cc(C)c3c2=O)cc1	TGFb SMAD3 inh 11.2µM
COC(=O)c1ccc2c(c1)C(C)(C)C(/C=C/c1ccccc1O)=[N+]2C	ATXN viability 7.9µM, HepG2 viability 6.3µM, ATXN2 expr inh 3.5µM, HTT aggregate 3.5µM, TGFb SMAD3 inh inconclusive
CCCCCCCCN1C(=O)[C@H](CC(=O)NCc2ccc(OC)c(OC)c2)C[C@@]2(C(=O)OCC)CCCC=C12	ATXN viability 14.1µM, ATXN2 expr inh inconclusive (no result: HepG2 viability, HTT aggregate, HTT ATP protect, TGFb SMAD3 inh)
Cc1cccc2c1Sc1ccc(Cl)cc1CC2N1CCNCC1 (stereo not drawn)	ATXN viability 16µM, ATXN2 expr inh inconclusive, TGFb SMAD3 inh inconclusive (no result: HTT aggregate, HTT ATP protect)
Cc1ccc(Oc2ccc(C(F)(F)F)cc2[N+](=O)[O-])c([N+](=O)[O-])n1	ATXN viability inconclusive, HepG2 viability 22µM
Cc1c(Cl)cccc1N1CC(c2nc3ccccc3n2Cc2ccccc2F)CC1=O (stereo not drawn)	ATXN viability 32µM, TGFb SMAD3 inh inconclusive (no result: HTT aggregate, HTT ATP protect)
CCOC(=O)c1ccc(Nc2ncnc3ccc(C)cc23)cc1	none
CCCN1CCC(=O)N(CCC#N)CC1	none (no result: ATXN viability, ATXN2 expr inh, HTT aggregate, HTT ATP protect)
NS(=O)(=O)c1ccc(CCNc2ncnc3sccc23)cc1	ATXN2 expr inh inconclusive, HTT aggregate inconclusive
CCCCN1CC(c2nc3ccccc3n2CCCCOc2ccccc2C)CC1=O (stereo not drawn)	ATXN viability inconclusive, HepG2 viability 18µM, TGFb SMAD3 inh inconclusive (no result: HTT aggregate, HTT ATP protect)
C/C(=N\NC(=O)c1ccc(F)cc1)c1ccccn1	ATXN viability inconclusive, TGFb SMAD3 inh 1.1µM (no result: ATXN2 expr inh, HTT aggregate, HTT ATP protect)
CCCCC(=O)NC(=S)NNC(=O)c1ccc(OC)cc1	HTT aggregate 10µM (no result: ATXN2 expr inh)
COCCNc1nc(NCc2cccc(OC)c2OC)c2sccc2n1	ATXN2 expr inh inconclusive (no result: HTT aggregate, HTT ATP protect)
O=C1[C@H]2[C@H]3[C@H](O)[C@H](O)C/C(=N/OC[C@@H](O)COCc4ccco4)[C@@H]3CC[C@@H]2C(=O)N1Cc1ccc2c(c1)OCO2	none (no result: ATXN viability, HepG2 viability, ATXN2 expr inh, HTT aggregate, TGFb SMAD3 inh)
COc1ccc(NC(=S)N(CCc2ccc(OC)c(OC)c2)Cc2ccccn2)cc1	none
O=C(O)c1ccc2cc(-c3ccc(O)c(C45CC6CC(CC(C6)C4)C5)c3)ccc2c1	ATXN2 expr inh 1.93µM (no result: ATXN viability, HepG2 viability, HTT aggregate, TGFb SMAD3 inh)
Nc1c(Cl)cc(C2=NCCn3nc4cc([N+](=O)[O-])ccc4c32)cc1Cl	none (no result: HTT aggregate, HTT ATP protect)
Cc1cc(C)c2nc(N(Cc3cccnc3)C(=O)CCS(=O)(=O)c3ccccc3)sc2c1	TGFb SMAD3 inh inconclusive (no result: ATXN viability, ATXN2 expr inh, HTT aggregate, HTT ATP protect)
COc1ccc(CC(=O)Nc2ccc(OC(C)=O)cc2C(=O)O)cc1	HepG2 viability 1.1µM (no result: ATXN2 expr inh)
COc1ccccc1CNc1nc(NCc2ccccc2F)c2sccc2n1	ATXN viability inconclusive, ATXN2 expr inh inconclusive, TGFb SMAD3 inh 12.6µM (no result: HTT aggregate, HTT ATP protect)
Cc1ccc2c(c1)c1c(n2CC(O)Cn2nc(C)c(Br)c2C)CCCC1 (stereo not drawn)	HepG2 viability 20µM, TGFb SMAD3 inh inconclusive
CC(CN1CCN(CCOCCO)CC1)CN1c2ccccc2Sc2ccc(Cl)cc21 (stereo not drawn)	ATXN viability inconclusive, HepG2 viability 13µM, TGFb SMAD3 inh inconclusive (no result: ATXN2 expr inh, HTT aggregate, HTT ATP protect)
Cc1c(C(=O)Nc2nccs2)sc2nc(-c3cccs3)cc(C(F)(F)F)c12	ATXN viability inconclusive, ATXN2 expr inh 25.1µM, HTT aggregate inconclusive
CCCCC/C(C=O)=C\c1ccccc1	none (no result: HepG2 viability, HTT aggregate, HTT ATP protect, TGFb SMAD3 inh)
